Screening data as filed in PubChem BioAssay.
Rows were chosen to be rich in hits. Some 21% of all compounds tested hit in one or more screens of this group.
Pf growth 48h = Primary qHTS for delayed death inhibitors of the malarial parasite plastid, 48 hour incubation. P. falciparum luciferase growth in erythrocytes, 48 h. Potency, µM (series often up to 28.7 µM), without a hit: at the top dose activity change, negative = inhibition, usual class: inhibitors. 310,000 tested, 5.9% active. AID 504832, 2011; also: potency is read from the fitted curve at half-maximal effect; % is scaled to controls: 0 for no effect and ±100 for the full control effect
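Luminescence readout; reporter = integrated firefly luciferase in P. falciparum. RBC culture at 2% hematocrit, 0.1% parasitemia final, 37 C/5% CO2; decreased signal taken as growth inhibition.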
Shiga toxin inh = A qHTS for Small Molecule Inhibitors of Shiga Toxin. AID 2315, 2010. inhibition, % at 38.7 µM. 290,000 tested, 9.2% active. Vero cells, Shiga toxin protein synthesis inhibition reporter; in the data active = inhibition mostly above about 28%, no sharp cut-off; inactive = mostly below about 43%; also: 0% is about no effect
Pf growth 96h = Primary qHTS for delayed death inhibitors of the malarial parasite plastid, 96 hour incubation; Potency, µM (titrated, usually from 28.7 µM), for the others: at the highest dose activity change, negative = inhibition, usual class: inhibitors; AID 504834, 2011; 320,000 tested, 6.9% active; P. falciparum luciferase reporter growth, 96 h; also: potency is read from the fitted curve at half-maximal effect; % is scaled to controls: 0 for no effect and ±100 for the full control effect
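Parasite growth measured via integrated firefly luciferase reporter in P. falciparum. Infected erythrocytes at 2% hematocrit, 0.05% parasitemia final were treated 96 hours at 37 C under 5% CO2, and luminescence was read.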
Cycloheximide cs = Cycloheximide Counterscreen for Small Molecule Inhibitors of Shiga Toxin; cell reporter, cycloheximide protein synthesis inhibition counterscreen; 300,000 tested, 12% active; max response, %; AID 2314, 2010; in the data active = max response mostly above about 13%, no sharp cut-off; inactive = mostly below about 14%; also: read at 38.3 µM for the half of the compounds with a filed dose; 0% is about no effect
* marks the source's active call; other numbers are inactive results; i = inactive; ? = inconclusive; nt = not tested or not shown; [ ] = remark or other dose. Unless noted, calls follow the shape of the dose curve; as a rule, active = well fitted inhibition curve with a large enough effect; inconclusive = small, poorly fitted or top-dose-only effect, or another doubt; inactive = no such curve, though single readings can be large or run the other way.

SMILES	Pf growth 48h	Shiga toxin inh	Pf growth 96h	Cycloheximide cs
COc1ccc(-c2nnc3n2N=C(c2cc(OC)ccc2OC)CS3)c(OC)c1	nt	-7	nt	5
Cc1sc2ncnc(N3CCC(C(=O)Nc4cc(S(C)(=O)=O)ccc4Cl)CC3)c2c1C	9.3µM*	nt	?	nt
CCC(=O)N1c2ccc(S(=O)(=O)CCC(=O)NC3CCCC3)cc2CC1C (stereo unspecified)	19%	-13	65%	-3
CCN1C(=O)[C@H]2[C@@H](c3ccc(-c4ccc(F)cc4)c(OC)c3)N3CCC[C@@]3(C(=O)OC)[C@H]2C1=O	7.4µM*	nt	7.4µM*	nt
O=C(NCc1cccs1)c1ccc(S(=O)(=O)N2CCCCC2)cc1	?	-4	0%	9
O=C(Nc1ccc(Cl)cc1)Nc1ccc(Br)cn1	nt	22	?	9
COCCC1CCCCN1Cc1cn(-c2ccccc2)nc1-c1ccc2c(c1)OCO2 (stereo unspecified)	?	14	?	-2
Fc1ccccc1N=C1NN=C(c2ccccc2)CS1	?	138*	-44%	53*
Cc1cccc(C)c1NC(=O)C1=C(O)c2ccccc2N(C)S1(=O)=O	?	-2	-11%	2
Cc1ccc(NC(=O)CSc2ncccc2C(=O)Oc2cccc([N+](=O)[O-])c2)cc1Cl	71%	75*	?	11
COc1ccc(N2CCN(C(=O)Cc3csc(NC(=O)Nc4ccccc4OC)n3)CC2)cc1	7.4µM*	nt	?	nt
COc1ccc(C(=O)N=c2sc3ccccc3n2C)cc1	351%	107*	463%	53*
O=c1ccn(-c2cccc(C(F)(F)F)c2)nc1-c1ccn(-c2cccc(Cl)c2)n1	?	26	?	-1
COc1ccc(C)cc1NC(=O)CCNS(=O)(=O)c1ccc2c(c1)CCC(=O)N2	-13%	-8	7%	2
C=CCN1C(=O)c2ccc(C(=O)N(C)CC(=O)Nc3cccc(F)c3)cc2C1=O	20%	-29	13%	-2
CCC/C=C/C=C/C(=O)OC1/C(=C/C(=O)OC)CC2CC(C(C)O)OC(=O)CC(O)CC3CC(OC(C)=O)C(C)(C)C(O)(CC4C/C(=C/C(=O)OC)CC(/C=C\C(C)(C)C1(O)O2)O4)O3 (stereo unspecified)	3.8µM*	nt	1.5µM*	nt
COc1ccc(C(=O)NC(C(=O)NCC2(N3CCCCC3)CCCCC2)C(C)C)cc1 (stereo unspecified)	?	nt	-19%	nt
CC1CCCCN1Cc1c(O)ccc2c(=O)c(-c3ccccc3)coc12 (stereo unspecified)	7%[0.00184 µM]	26	37%	9
CC(OC(=O)c1cccnc1)C(=O)Nc1ccc2c(c1)OCO2 (stereo unspecified)	?	-5	?	-2
CN1C[C@H](C(=O)N[C@]2(C)O[C@@]3(O)[C@@H]4CCCN4C(=O)[C@H](Cc4ccccc4)N3C2=O)CC2c3cccc4[nH]cc(c34)C[C@H]21 (stereo partly specified)	1.9µM*	nt	1.3µM*	nt
COc1ccc(OCC(O)CNC(=O)c2sccc2Cl)cc1 (stereo unspecified)	21%	16	68%	20*
Cc1ccc(C2(C)NC(=O)N(CC(=O)NNC(=O)c3cc(C)oc3C)C2=O)cc1 (stereo unspecified)	18%	nt	48%	nt
CCOCC(=O)Nc1nc2ccc(C)cc2s1	i	85*	5%	43*
COCCNC(=O)C(Cc1c[nH]c2ccccc12)NC(=O)OCc1ccccc1 (stereo unspecified)	-23%	10	-4%	9
Cc1ccc(C)c(NC(=S)NCc2ccccc2)c1	?	-6	-27%	-4
SMILES	Pf growth 48h	Shiga toxin inh	Pf growth 96h	Cycloheximide cs
COc1ccc(C)cc1S(=O)(=O)N(C)CC(=O)NCc1ccncc1	26%	-1	-6%	1
O=C(NCCSC1CCCCC1)c1ccccc1	?	63*	?	30*
COc1ccc(S(=O)(=O)N2CCC(C(=O)N[C@H](C(=O)NCc3ccco3)C(C)C)CC2)cc1	-14%	-10	-5%	-3
NC(=O)C1CCN(c2nc(-c3ccc(Br)cc3)cs2)CC1	?	28	?	20*
CCOC(=O)c1ccc(-c2csc(NC(=O)CN3CCC(C)CC3)n2)cc1	?	15	?	-2
Oc1ccc(-c2csc(Nc3cccc4ccccc34)n2)cc1O	?	11	-98%	8
CC1C(=O)N2CCCc3cc(S(=O)(=O)N(C)c4ccccc4)cc1c32 (stereo unspecified)	?	-6	-2%	-3
O=C(NNC(=S)Nc1ccc(F)c(Cl)c1)c1ccccc1Br	27%	43*	32%	12
CCOC(=O)C1CCCN(S(=O)(=O)CCNC(=O)c2ccc(F)cc2)C1 (stereo unspecified)	10%	nt	27%	nt
Cc1c(NC(=O)c2ccc(N3CCCC3)c([N+](=O)[O-])c2)cccc1-c1nc2ccccc2s1	10µM*	20	?	5
C/C(=N\N=C\c1ccc(N(C)C)cc1)c1cccc([N+](=O)[O-])c1	67%	50*	?	37*
COC(=O)C1=C(C)C(c2ccc(OC)cc2OC)NC(=O)N1 (stereo unspecified)	9%	22	-14%	-4
CC(=O)Nc1cccc(NS(=O)(=O)Cc2ccc(Cl)cc2)c1	-15%	32	15µM*	8
O=C(O)c1ccc2c(c1)ncn2C1CCCC1	101%	114*	-22%	48*
O=C(Nc1cccc(Cl)c1)OC1CN2CCC1CC2 (stereo unspecified)	2.9µM*	56*	1.9µM*	26*
COc1ccc(C2=C(Nc3ccc(F)cc3)c3ccccc3C2=O)cc1	-2%	-19	39%	-3
CCOC(=O)[C@H]1[C@H]2COc3ccc(C)cc3[C@@H]2N2C(=O)CN(CC3CCCO3)C(=O)[C@@]12C (stereo partly specified)	16%	nt	?	nt
O=C(Cn1cc[n+](Cc2ccccc2)c1)c1ccc([N+](=O)[O-])cc1	?	-3	-10%	13
N#Cc1c(Cl)nsc1NC(=O)c1ccccc1	?	132*	0%	31*
Cc1ccc(N2C(=O)CSC2c2cccs2)cc1 (stereo unspecified)	0%	3	0.17µM*	-4
CCN(CC)c1ccc(C=Nc2ccccc2)c(O)c1	?	35	?	5
Cc1cccc(Nc2nc(-c3ccc(O)c(O)c3)cs2)n1	-35%	85*	?	42*
COc1ccc(CC(=O)Nc2ccc(-c3cn4ccc(C)cc4n3)cc2)cc1	-56%	16	nt	16*
COc1ccc(-c2cc(C(F)(F)F)nc(SCC(=O)Nc3sc4c(c3C#N)CCC4)n2)cc1	4.1µM*	10	1.7µM*	-2
S=C(Nc1ccc(Cl)cc1)N1CCN(Cc2ccccc2)CC1	13%	-19	16%	-1
SMILES	Pf growth 48h	Shiga toxin inh	Pf growth 96h	Cycloheximide cs
CN(C)CCSc1nc(N)c2c3c(sc2n1)CN(C)CC3	4.1µM*	-6	?	11
Nc1ccccc1NC(=O)c1ccc(CNC(=O)OCc2cccnc2)cc1	nt	7	nt	-2
Cc1ccc(NCc2nnc(SC(C)C(=O)N/N=C/c3ccc(C)o3)n2-c2ccccc2)cc1 (stereo unspecified)	17%	-14	?	-3
COC(=O)c1c(NC(C)=O)sc2c1CCCCC2	18%	11	1%	0
CC(=O)N/C(=C\c1ccc(F)cc1)C(=O)OCc1ccccc1	3%	-3	?	-3
CC(C)C(=O)Nc1cccc(-c2cn3ccccc3n2)c1	34%	17	20%	14*
CCC(=O)N1c2ccc(S(=O)(=O)NCc3ccccc3)cc2CC1C (stereo unspecified)	25%	19	36%	36*
COc1cc(C(C#N)N2CCC(c3ccccc3)=N2)ccc1O (stereo unspecified)	4%	91*	15%	25*
